From PubChem
CYP2C9 inhib: blockers of cytochrome P450 2C9 activity – biochemical, luminescence, ADME assay, primary screen; CYP2C9 Supersomes, luciferin-H conversion; P11712; inhibition, % at 5 µM; actives 20% (n = 96,000); AID 777, 2007;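 active = blocking of liver enzyme CYP2C9 beyond about 50% at 5 µM, limit read from the data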
Target sequence (P11712 whole entry, looked up): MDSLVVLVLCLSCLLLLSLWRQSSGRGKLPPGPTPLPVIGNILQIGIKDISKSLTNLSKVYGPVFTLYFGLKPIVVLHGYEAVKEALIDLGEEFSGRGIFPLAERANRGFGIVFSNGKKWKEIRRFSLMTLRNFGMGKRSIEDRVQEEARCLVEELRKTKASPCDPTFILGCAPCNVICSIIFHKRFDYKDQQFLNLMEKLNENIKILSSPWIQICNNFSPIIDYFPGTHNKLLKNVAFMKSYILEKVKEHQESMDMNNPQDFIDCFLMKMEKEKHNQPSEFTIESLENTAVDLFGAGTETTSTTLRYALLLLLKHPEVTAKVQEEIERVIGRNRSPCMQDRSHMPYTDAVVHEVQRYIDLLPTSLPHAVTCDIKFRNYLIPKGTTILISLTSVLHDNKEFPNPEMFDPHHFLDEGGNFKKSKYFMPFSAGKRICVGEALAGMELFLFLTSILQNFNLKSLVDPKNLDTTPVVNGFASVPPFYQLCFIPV
CYP2C19 act: human CYP2C19 activators, primary screen, biochemical, luminescence | Cytochrome P450 2C19 (Homo sapiens), P33261 | recombinant CYP2C19, luciferin-H EGE luminescence; active compounds read high; 0 = fully inhibited enzyme, 1 = untreated enzyme | activation factor at 5 µM | 96,000 tested, under 10 active | AID 1025, 2008;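 active = activation factor of at least 2 at 5 µM in the primary screen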
PostGolgi ctrl: growth inhibition of yeast control strain, primary screen, counter-screen for post-Golgi transport modulator project; efflux-deficient yeast background strain, growth absorbance A615, 16 h; inhibition, % at 10 µM; actives 5% (n = 98,000); AID 738, 2007
PostGolgi yeast: phenotypic screen on post-Golgi transport, primary screen. post-Golgi transport phenotypic cell assay. AID 739, 2007. actives 0.9% (n = 98,000). inhibition, % at 10 µM;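 also: yeast cells grown in 1536-well plates; yeast grown about 18 h at 30C before absorbance read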
CYP2C9 activ: human CYP2C9 activators, primary screen, biochemical, luminescence; Cytochrome P450 2C9 (Homo sapiens), P11712; actives 1.4% (n = 96,000); recombinant CYP2C9, luciferin-H conversion; active compounds read high; factor 1 = untreated enzyme, 0 = blocked; AID 1024, 2008; activation factor at 5 µM;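 active = activation factor of 2 or more for CYP2C9 at a 5 µM dose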
CYP2C19 inh: blockers of cytochrome P450 2C19 activity – biochemical, luminescence, ADME assay, primary screen; P33261; CYP2C19 Supersomes, luciferin-H EGE luminescence, 30 min; inhibition, % at 5 µM; actives 21% (n = 96,000); AID 778, 2007;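 active = CYP2C19 inhibition above a set limit at 5 µM in the primary screen, cut at about 50% in these data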
A number is an active result; 0 = inactive; - = no result given. An excerpt weighted towards active compounds, which were near 32% of everything screened. Rule as the data show it, unless noted: active = inhibition above about 30%; inactive = the rest.

SMILES	CYP2C9 inhib	CYP2C19 act	PostGolgi ctrl	PostGolgi yeast	CYP2C9 activ	CYP2C19 inh
Clc1ccc(SCc2cc(-c3ccccc3)on2)cc1	0	0	0	0	0	90.4
C/C(CC(=O)NCc1ccco1)=N\NC(=O)Cc1ccccc1	0	0	0	0	0	0
CCOC(=O)N1CCC(NC(=O)c2cc3cc4cc(OC)ccc4nc3o2)CC1	0	0	0	0	0	0
Nc1nc(Cn2nnc(-c3ccccc3F)n2)nc(N2CCOCC2)n1	0	0	0	0	0	0
O=C(Nc1cccc(Cl)c1)N1CCN(c2ncccn2)CC1	56	0	0	0	0	89
O=C(CCCC(=O)N(c1ccc2c(c1)OCCO2)C(C(=O)NC1CCCCC1)c1ccc(F)cc1)Nc1ccccn1 (configuration not stated)	0	0	0	0	2	52
O=C(Nc1ccc(O)c(C(=O)O)c1)c1ccc2c(c1)C(=O)N(CC1CCCO1)C2=O (configuration not stated)	66	0	0	0	0	0
O=C(c1cc2ccccn2n1)N1CCCC1	0	0	0	0	0	0
O=C(COC(=O)CCC1CCCCC1)Nc1ccc(OC(F)F)cc1	0	0	0	0	0	0
COc1ccc(-c2[nH]ncc2-c2cnn(-c3ccccc3)c2)c(O)c1	82.4	0	0	0	0	69.4
CC(C)C(C)(C#N)NC(=O)CSc1nnc(-c2ccncc2)n1Cc1ccccc1 (configuration not stated)	51.8	0	0	0	0	80.1
Cc1cc(C)c(-n2c(C)cc(/C=C3/NC(=O)NC3=O)c2C)c(C)c1	0	0	64	0	0	0
O=C(NCc1ccco1)C(c1ccco1)N(CCc1ccccc1)C(=O)Cn1nnc2ccccc21 (configuration not stated)	0	0	0	0	0	0
COc1ccc(-c2[nH]c(-c3ccc4c(c3)OCO4)nc2-c2ccccc2)cc1	0	0	34	62	0	0
CCOC(=O)c1[nH]c(C)c(C(=O)Nc2ccc(C)c(Cl)c2)c1C	-	-	0	0	-	-
CCOC(=O)n1c(=O)oc2cc(S(=O)(=O)N3CCCCC3)ccc21	-	-	0	0	-	-
Cc1ccnn2cc3c(=O)n(C)c(=O)n(C)c3c12	0	0	0	0	0	0
Cn1c(CCC(=O)Nc2ccc(N3CCOCC3)cc2)nc(=O)c2ccccc21	0	0	0	0	0	0
CCCOc1ccc(/C(O)=C2\C(=O)C(=O)N(CCCOC)C23C(=O)N(C)c2ccccc23)cc1 (configuration not stated)	0	0	0	0	0	0
COc1ccc(C)cc1S(=O)(=O)Nc1ccc(F)c(Cl)c1	-	-	0	0	-	-
CCOC(=O)C1CCCN(Cc2ccccc2C)C1 (configuration not stated)	0	0	0	0	0	88
CNC(=O)C1C(=S)NC(N)=C(C#N)C1c1ccccc1 (configuration not stated)	0	0	0	0	0	0
Cc1ccc2nc(-c3ccncc3)cc(-c3ccccc3)c2c1	0	0	42	0	0	0
C/C(N)=C(/C#N)C(=O)CSc1ncnc2ccccc12	0	0	0	0	0	71
Cc1nn(C)c(C(=O)Nc2ccn(Cc3ccccc3F)n2)c1[N+](=O)[O-]	0	0	0	0	0	0
SMILES	CYP2C9 inhib	CYP2C19 act	PostGolgi ctrl	PostGolgi yeast	CYP2C9 activ	CYP2C19 inh
O=C(Nc1ccccn1)c1cccs1	0	0	0	0	0	0
CN(C1CCCCC1)S(=O)(=O)c1ccc(NC(=O)C2CCCCC2)cc1	0	0	63.0	0	0	0
CC(=O)Nc1ccc(S(=O)(=O)N2CCN(CC(=O)NC3CCCC3)CC2)cc1	0	0	0	0	0	0
Cc1ccc(N(CC(=O)NC2CCCCC2)C(=O)c2ccc(C)s2)cc1	60	0	0	0	0	0
CCOC(=O)c1[nH]c(C)c(C(=O)NCCc2ccc(OC)cc2)c1C	72	0	0	0	0	0
CCC(O)c1cc2c(cc1NC(=O)c1ccc(C)cc1)OCCO2 (configuration not stated)	76	0	0	0	0	64
Cc1ccc(C)c(OCCCC(=O)Nc2nccs2)c1	0	0	0	0	0	0
COc1ccc(Cl)cc1C(=O)NC(=S)Nc1cc(-c2nc3ccccc3[nH]2)ccc1C	-	-	35	0	-	-
Cc1oc(-c2ccc(Cl)cc2)nc1CSCC(=O)NCCCN1CCOCC1	0	0	0	0	0	0
CCOc1ccccc1OCCCOc1ccc(C)cc1Br	0	0	0	0	0	0
Cc1ccc(OCCCCn2ccnc2)c(Cl)c1	98	0	0	0	0	100
CCN1CC(O)=C(c2nc3ccccc3s2)C1=N	0	0	0	0	0	0
COc1cccc(C(=O)N2CCN(C3CCC(c4ccccc4)CC3)CC2)c1 (configuration not stated)	0	0	0	0	0	91
COc1ccc(S(=O)(=O)N(C)CC(=O)Nc2ccccc2SC)cc1Cl	0	0	0	0	2.9	0
CCOC(=O)C1CCCN(C(=O)c2cc3c(-c4cccc(OC)c4)nn(C)c3s2)C1 (configuration not stated)	68.0	0	0	0	0	0
Cc1ccc(NC(=O)C(C)Sc2nnc(-c3cccnc3)n2-c2ccccc2)cc1 (configuration not stated)	0	0	0	0	0	0
Cc1nc(N)sc1N=Nc1ccc(F)cc1	0	0	0	0	0	0
COCc1[nH]nc2c1C1(CCC3(CC1)OCCO3)C(C#N)=C(N)O2	0	0	0	0	0	0
O=C(c1cc2ccccc2oc1=O)N1CCN(Cc2ccc3c(c2)OCO3)CC1	0	0	0	0	0	0
CC(C(=O)N1c2ccc(F)cc2CCC1C)N1C(=O)c2ccccc2C1=O (configuration not stated)	0	0	0	0	0	69
CCCC(c1nnnn1C1CCCC1)N1CCN(C(=O)c2ccco2)CC1 (configuration not stated)	0	0	0	0	0	0
COC(=O)C1=C(C)NC(=O)C1(Nc1ccc(Cl)cn1)C(F)(F)F (configuration not stated)	0	0	0	0	0	70
